For 25 compounds, ΔTm results are on record in ChEMBL document CHEMBL5308504, “Tm Shift (DSF) assay results for EUbOPEN Chemogenomics Library” (2023).

Where “and” joins values, the source holds several entries; their conditions need not be identical. Equal entries are not always repeated.

Common to all, as to conditions: Compound concentration 20.0 uM, Protein concentration 2.0 uM, Result type QC Liability
Test [1] addresses Tyrosine-protein kinase ABL1 (Homo sapiens) (UniProt P00519).
The target in test [2] is Cyclin-dependent kinase 2 (Homo sapiens) (UniProt P24941).
Test [3] concerns the target Casein kinase I isoform delta (Homo sapiens) (UniProt P48730).
Test [4] has as its target Glycogen synthase kinase-3 beta (Homo sapiens) (UniProt P49841).
For test [5], the target named is Mitogen-activated protein kinase 1 (Homo sapiens) (UniProt P28482).
Mitogen-activated protein kinase 1 (Homo sapiens), sequence (P28482 whole entry): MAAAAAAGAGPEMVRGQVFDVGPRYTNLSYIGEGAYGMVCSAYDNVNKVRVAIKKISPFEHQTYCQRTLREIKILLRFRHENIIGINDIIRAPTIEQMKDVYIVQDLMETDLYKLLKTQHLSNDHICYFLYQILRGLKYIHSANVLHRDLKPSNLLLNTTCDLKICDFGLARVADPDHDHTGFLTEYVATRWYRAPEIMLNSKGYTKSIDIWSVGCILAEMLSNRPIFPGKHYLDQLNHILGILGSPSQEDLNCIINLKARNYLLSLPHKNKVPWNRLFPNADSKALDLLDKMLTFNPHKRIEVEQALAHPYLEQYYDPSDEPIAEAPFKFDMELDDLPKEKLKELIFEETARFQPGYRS
In test [6] the target is T1, Aurora kinase A (Homo sapiens) (UniProt O14965).
T1 sequence (whole entry): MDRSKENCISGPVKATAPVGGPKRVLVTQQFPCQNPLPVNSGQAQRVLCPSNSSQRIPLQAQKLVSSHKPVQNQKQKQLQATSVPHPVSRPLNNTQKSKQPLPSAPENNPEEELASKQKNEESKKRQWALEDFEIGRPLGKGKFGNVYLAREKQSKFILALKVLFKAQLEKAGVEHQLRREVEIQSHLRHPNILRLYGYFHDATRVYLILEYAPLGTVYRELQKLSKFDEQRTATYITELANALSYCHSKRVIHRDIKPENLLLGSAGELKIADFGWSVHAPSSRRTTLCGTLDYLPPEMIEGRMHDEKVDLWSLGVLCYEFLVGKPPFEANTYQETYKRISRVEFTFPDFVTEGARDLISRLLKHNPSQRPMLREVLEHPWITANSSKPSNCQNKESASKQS

Tyrosine-protein kinase ABL1 (Homo sapiens), sequence (P00519 whole entry): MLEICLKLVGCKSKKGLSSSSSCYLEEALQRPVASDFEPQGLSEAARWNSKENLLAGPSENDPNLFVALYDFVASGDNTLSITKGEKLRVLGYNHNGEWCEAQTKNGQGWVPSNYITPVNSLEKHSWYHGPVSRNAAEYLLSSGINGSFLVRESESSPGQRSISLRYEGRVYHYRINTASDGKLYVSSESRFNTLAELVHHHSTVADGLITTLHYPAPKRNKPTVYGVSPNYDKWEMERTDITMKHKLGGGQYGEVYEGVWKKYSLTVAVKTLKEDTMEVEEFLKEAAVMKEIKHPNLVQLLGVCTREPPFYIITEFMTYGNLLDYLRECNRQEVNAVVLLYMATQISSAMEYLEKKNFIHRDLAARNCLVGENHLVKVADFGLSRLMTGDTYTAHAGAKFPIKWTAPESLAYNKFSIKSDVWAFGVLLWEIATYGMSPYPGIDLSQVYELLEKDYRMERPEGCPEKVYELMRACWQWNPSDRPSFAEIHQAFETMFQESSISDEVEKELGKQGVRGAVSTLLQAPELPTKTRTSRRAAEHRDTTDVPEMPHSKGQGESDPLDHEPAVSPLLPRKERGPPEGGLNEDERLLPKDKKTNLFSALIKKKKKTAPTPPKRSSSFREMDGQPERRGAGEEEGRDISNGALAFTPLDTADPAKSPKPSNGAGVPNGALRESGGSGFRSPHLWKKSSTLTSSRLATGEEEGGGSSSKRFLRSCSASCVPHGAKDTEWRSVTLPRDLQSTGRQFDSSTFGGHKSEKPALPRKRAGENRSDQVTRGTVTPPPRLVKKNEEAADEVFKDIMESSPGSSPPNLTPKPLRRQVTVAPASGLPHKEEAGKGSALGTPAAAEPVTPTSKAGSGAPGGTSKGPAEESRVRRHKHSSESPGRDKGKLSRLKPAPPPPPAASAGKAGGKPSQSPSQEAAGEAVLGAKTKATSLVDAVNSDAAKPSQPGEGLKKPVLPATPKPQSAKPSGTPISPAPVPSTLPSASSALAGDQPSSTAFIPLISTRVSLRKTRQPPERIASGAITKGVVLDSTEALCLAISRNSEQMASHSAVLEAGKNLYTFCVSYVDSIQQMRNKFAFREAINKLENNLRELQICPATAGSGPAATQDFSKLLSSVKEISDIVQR
Glycogen synthase kinase-3 beta (Homo sapiens), sequence (P49841 whole entry, looked up): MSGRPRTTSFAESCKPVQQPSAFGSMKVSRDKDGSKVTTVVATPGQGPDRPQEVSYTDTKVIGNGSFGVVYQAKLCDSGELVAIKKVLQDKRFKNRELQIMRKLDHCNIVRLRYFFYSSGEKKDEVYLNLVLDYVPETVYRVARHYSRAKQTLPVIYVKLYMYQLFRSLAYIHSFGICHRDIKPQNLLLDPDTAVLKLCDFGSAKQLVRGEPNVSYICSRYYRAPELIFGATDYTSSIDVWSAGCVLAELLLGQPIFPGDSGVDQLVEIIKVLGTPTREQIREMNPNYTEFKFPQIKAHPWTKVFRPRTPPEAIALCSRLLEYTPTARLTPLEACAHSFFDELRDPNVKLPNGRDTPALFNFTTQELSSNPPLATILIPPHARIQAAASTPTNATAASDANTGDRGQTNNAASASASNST
Casein kinase I isoform delta (Homo sapiens), sequence (P48730 whole entry, looked up, canonical isoform): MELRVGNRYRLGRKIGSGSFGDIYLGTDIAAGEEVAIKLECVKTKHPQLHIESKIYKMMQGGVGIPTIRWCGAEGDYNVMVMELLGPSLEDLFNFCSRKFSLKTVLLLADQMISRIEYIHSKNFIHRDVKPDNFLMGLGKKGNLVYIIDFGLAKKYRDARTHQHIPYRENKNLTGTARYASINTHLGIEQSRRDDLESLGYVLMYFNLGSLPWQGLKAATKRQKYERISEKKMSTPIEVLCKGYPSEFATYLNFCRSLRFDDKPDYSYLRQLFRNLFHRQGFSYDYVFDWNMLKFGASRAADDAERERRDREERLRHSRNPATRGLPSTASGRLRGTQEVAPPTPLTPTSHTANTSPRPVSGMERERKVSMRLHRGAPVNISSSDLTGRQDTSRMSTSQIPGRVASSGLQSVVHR

`O=C(Nc1ccc(-n2nc(-c3cccnc3)cc2C(F)(F)F)cn1)c1ccc(-c2ccccc2)c(F)c1`: the ΔTm (as a rule, the shift of the melting midpoint relative to a reference) is -0.47 °C in test [1]; -0.05 °C in test [2]; -0.18 °C in test [3]; -0.91 °C in test [4]; 0.06 °C in test [5]; 0.04 °C in test [6].
With `Cc1c(NC(=O)COc2ccc(Cl)cc2C(=O)c2cc(F)cc(C(F)(F)F)c2)ccc(C(=O)O)c1F`, the ΔTm in test [1] is -0.06 °C and 0.75 °C; in test [2], 0.5 °C and 0.58 °C; in test [3], 0.18 °C and 0.09 °C; in test [4], 1.73 °C and 2.32 °C; in test [5], 0.12 °C and 0.93 °C; in test [6], -0.24 °C and -1.26 °C.
As to `Cc1ncsc1-c1ccc(CNC(=O)[C@@H]2C[C@@H](O)CN2C(=O)[C@@H](NC(=O)CCCCNC(=O)c2ccc(-c3ccc(N4CCN(C)CC4)c(NC(=O)c4c[nH]c(=O)cc4C(F)(F)F)c3)cc2)C(C)(C)C)cc1`, the ΔTm in test [1] is -3.44 °C; in test [2], 1.06 °C; in test [3], 0.88 °C; in test [4], -0.58 °C; in test [5], -2.62 °C; in test [6] it was 0.62 °C.
As to `COc1c(NC(=O)c2cc3cccc(Oc4ccnc(C(=O)N5CCN(C)CC5)c4)c3n2C)cc(C(C)(C)C)cc1NS(C)(=O)=O`, the thermal shift (ΔTm) in test [1] was 0.38 °C; in test [2], -0.2 °C; in test [3], 0.73 °C; in test [4], -0.6 °C; in test [5] it was 0.86 °C; in test [6], -1.1 °C.
In the case of `Fc1ccc(-c2c3cccc(C(F)(F)F)c3nn2Cc2ccc(F)cc2Cl)cc1`, the ΔTm was 0.02 °C in test [1]; 0.18 °C in test [2]; 0.79 °C in test [3]; -1.83 °C in test [4]; 0.06 °C in test [5]; -1.66 °C in test [6].
Take `C=CC(=O)Nc1cccc(C)c1Nc1ncc2cc(-c3c(Cl)c(OC)cc(OC)c3Cl)ccc2n1`: the thermal shift (ΔTm) was 0.49 °C in test [1]; 0.87 °C in test [2]; 0.34 °C in test [3]; -1.24 °C in test [4]; -3.69 °C in test [5]; -2.08 °C in test [6].
With `N=C(N)NCCC[C@@H](NC(=O)C(c1ccccc1)c1ccccc1)C(=O)NCc1ccc(CNC(N)=O)cc1`, the shift in melting temperature (ΔTm) in test [1] was 0.37 °C; in test [2] it was 0.62 °C; in test [3], 0.21 °C; in test [4], -0.25 °C; in test [5] it was 0.26 °C; in test [6], 0.1 °C.
With `Cn1cncc1-c1cn(-c2cccc(C(=O)Nc3cccc(C(F)(F)F)c3)c2)nn1`, the thermal shift (ΔTm) was 7.19 °C in test [1]; 0.01 °C in test [2]; -7.39 °C in test [3]; -0.16 °C in test [4]; -8.38 °C in test [5]; 1.95 °C in test [6].
In the case of `NCC1CCC(CNc2nc(NCc3ccccc3OC(F)(F)F)ncc2[N+](=O)[O-])CC1` (stereo not given), the shift in melting temperature (ΔTm) in test [1] is 0.62 °C; in test [2], -0.56 °C; in test [3], 0.19 °C; in test [4] it was 3.29 °C; in test [5] it was -0.1 °C; in test [6], 1.01 °C.
Regarding `CS(=O)(=O)CCNCc1ccc(-c2ccc3ncnc(Nc4ccc(OCc5cccc(F)c5)c(Cl)c4)c3c2)o1`, the ΔTm in test [1] is 0.09 °C; in test [2] it was 0.9 °C; in test [3] it was 0.12 °C; in test [4] it was -0.86 °C; in test [5], 0.56 °C; in test [6], -0.38 °C.
On to `Cn1nc(-c2ccc(C(N)=O)cc2)c2ccccc2c1=O`, for which the shift in melting temperature (ΔTm) in test [1] is 0.66 °C; in test [2], 0.13 °C; in test [3], 0.57 °C; in test [4] it was -0.19 °C; in test [5], 0.56 °C; in test [6], 0.43 °C.
With `CN1C(=O)c2c(nn(Cc3ccc(-c4cccc(F)n4)cc3)c2Nc2ccccc2)N2C1=N[C@@H]1CCC[C@@H]12`, the shift in melting temperature (ΔTm) was 0.4 °C in test [1]; 0 °C in test [2]; 0.16 °C in test [3]; 3.99 °C in test [4]; -0.56 °C in test [5]; -0.49 °C in test [6].
With `O=C(O)CCCc1cc2cc(Cl)ccc2n1S(=O)(=O)c1ccc2ncsc2c1`, the ΔTm in test [1] is 0.34 °C; in test [2], 0.24 °C; in test [3] it was 1.03 °C; in test [4], -2.46 °C; in test [5] it was 0.26 °C; in test [6] it was -0.83 °C.
In the case of `FC(F)(F)c1ccc(CNc2ccc(Cc3c[nH]c4ncc(Cl)cc34)cn2)cn1`, the shift in melting temperature (ΔTm) in test [1] was -2.59 °C; in test [2], 1.62 °C; in test [3], 1.05 °C; in test [4] it was -0.38 °C; in test [5], 0.93 °C; in test [6], 10.6 °C.
In the case of `Cc1ncsc1-c1ccc(CNC(=O)[C@@H]2C[C@H](O)CN2C(=O)[C@@H](NC(=O)C2(F)CC2)C(C)(C)C)c(OCCOc2ccc(CN3CCN(c4cc(-c5ccccc5O)nnc4N)CC3)cc2)c1` (relative stereo), the thermal shift (ΔTm) in test [1] was 0.51 °C; in test [2], 2.76 °C; in test [3], 6.03 °C; in test [4], 0.29 °C; in test [5], 0.5 °C; in test [6] it was 3.42 °C.
For the compound `Cc1cc2c(-c3ccco3)cnc(N[C@@H]3CCN(C)C[C@H]3C(=O)NC3CCCCC3)c2[nH]c1=O`, the ΔTm in test [1] was 0.07 °C; in test [2], 0.91 °C; in test [3], -0.09 °C; in test [4] it was -0.51 °C; in test [5], 0.54 °C; in test [6], 0.79 °C.
As to `COCCCS(=O)(=O)c1cc(C)c(-c2ccc(F)c3c2CC[C@H]3Oc2ccc3c(c2)OC[C@H]3CC(=O)O)c(C)c1`, the ΔTm in test [1] was 0.43 °C; in test [2] it was 0 °C; in test [3] it was 0.06 °C; in test [4], 0 °C; in test [5], 0 °C; in test [6] it was -0.86 °C.
On to `C[S+](C)[O-]`, for which the thermal shift (ΔTm) in test [1] was 0 °C (2×) and 0.21 °C; in test [2], 0 °C (2×) and 0.78 °C; in test [3] it was 0 °C (2×) and 0.01 °C; in test [4], 0 °C (2×) and -0.51 °C; in test [5] it was 0 °C (2×) and 0.53 °C; in test [6], 0 °C (2×) and 0.05 °C.
On to `Cc1cc(-c2cc3ncccc3c(OC[C@H]3CCCNC3)n2)ccc1N(C)C`, for which the ΔTm in test [1] worked out at 5.72 °C; in test [2] it was 0.38 °C; in test [3], 2.65 °C; in test [4] it was 1.68 °C; in test [5] it was 0.09 °C; in test [6], 7.37 °C.
On to `CCS(=O)(=O)c1cc2cc(C[C@@](O)(CC(C)(C)c3ccc(F)cc3C(N)=O)C(F)(F)F)[nH]c2cn1`, for which the shift in melting temperature (ΔTm) in test [1] was -0.47 °C and 0.04 °C; in test [2] it was 0.64 °C and 0.86 °C; in test [3] it was 0.37 °C and 0.15 °C; in test [4], -0.42 °C and -0.19 °C; in test [5], -0.08 °C and 0.35 °C; in test [6] it was -0.24 °C and 0.19 °C.
With `Cc1ccc(-n2nc(C(C)(C)C)cc2NC(=O)Nc2ccccc2F)cc1`, the ΔTm is 1.53 °C in test [1]; 1.51 °C in test [2]; 2.52 °C in test [3]; -0.41 °C in test [4]; 3.34 °C in test [5]; -1.69 °C in test [6].
In the case of `Cn1nccc1-c1ccc(Sc2cccc(C3(C(N)=O)CCOCC3)c2)cc1`, the shift in melting temperature (ΔTm) in test [1] is -0.11 °C; in test [2] it was 0.88 °C; in test [3], -0.02 °C; in test [4], -1.17 °C; in test [5] it was 0.22 °C; in test [6], 0.6 °C.
On to `CNC(=O)c1cccc(-c2ccc3c(N4CCOC[C@@H]4C)nc(N4CCOC[C@@H]4C)nc3n2)c1`, for which the shift in melting temperature (ΔTm) in test [1] worked out at 0.83 °C; in test [2] it was 0.33 °C; in test [3] it was 0.36 °C; in test [4], 0.51 °C; in test [5], 0 °C; in test [6] it was 0.91 °C.
Regarding `COc1cc(-c2cc3ncccc3c(O[C@H](C)[C@H]3CNC(=O)C3)n2)cc(OC)c1OC`, the ΔTm was 3.69 °C and 3.1 °C in test [1]; 0.94 °C in test [2]; 3.55 °C and 2.97 °C in test [3]; -0.33 °C and -0.99 °C in test [4]; 1.84 °C and 1.51 °C in test [5]; 9.58 °C and 8.08 °C in test [6].
With `CC(F)(F)CN1C(=O)c2[nH]nc(-c3cccc4[nH]c(=O)oc34)c2C1c1ccc(Oc2cc(C(F)(F)F)cc(C(F)(F)F)c2)cc1` (stereo not given), the shift in melting temperature (ΔTm) was 0.76 °C in test [1]; 0.46 °C in test [2]; 4.37 °C in test [3]; -4.17 °C in test [4]; 1.19 °C in test [5]; 0 °C in test [6].
